# Screening data deposited in PubChem by National Center for Advancing Translational Sciences (NCATS).
# MCF10A rereplic: inducers of DNA re-replication in MCF 10A breast cells. AID 624296. 2.9% of 350,000 active. MCF 10A DNA re-replication, Hoechst nuclear intensity, 48 h. Potency, µM (series often up to 46.1 µM), inactives show at the top dose activity, positive = re-replication, usual class: activators; also: potency is read from the fitted curve at half-maximal effect; % of control where 0% means no effect; nearly all actives have a fitted effect of over 50% in size
# KB-3-1 tox: KB-3-1 parental cell cytotoxicity; KB-3-1 viability, CellTiter-Glo ATP luminescence, 72 h; AID 1347075; Potency, µM (top dose mostly 46.1 µM), hits mostly cytotoxic; 1.4% of 400,000 active; also: potency is read from the fitted curve at half-maximal effect; % is scaled to controls: 0 for no effect and ±100 for the full control effect; nearly all actives have a fitted effect of over 60% in size
#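 Viability of parental KB-3-1 cells, measured by CellTiter-Glo luminescence, followed a 72 h incubation at 37 °C with pinned compounds in phenol-red-free DMEM containing 10% FBS.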
# SW480 rereplic: inducers of DNA re-replication in SW480 colon cancer cells. SW480 DNA re-replication, Hoechst DNA content imaging, 48 h. Potency, µM (series often up to 46.1 µM), for inactives: at the top dose re-replication activation, hits mostly activators. 1.8% of 340,000 active; also: potency is read from the fitted curve at half-maximal effect; % of control where 0% means no effect; nearly all actives have a fitted effect of over 55% in size
#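 Image-based DNA-content assay: after two days of treatment, nuclei were labelled with the DNA dye Hoechst and imaged, and hits were compounds raising the count of nuclei showing high fluorescence intensity.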
# KB-V1 MDR tox: kills drug-selected multidrug resistant KB-V1 cells; 3.4% of 400,000 active; Potency, µM (highest dose often 46.1 µM), hits mostly cytotoxic; KB-V1 MDR cells viability, CellTiter-Glo, 72 h; AID 1347076; also: potency is read from the fitted curve at half-maximal effect; % is scaled to controls: 0 for no effect and ±100 for the full control effect; nearly all actives have a fitted effect of over 60% in size
#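 KB-V1 MDR subline cells in DMEM (phenol-red free, 10% FBS) exposed to compounds in qHTS concentration series for 72 h at 37 degrees C. Viability read by CellTiter-Glo luminescence; concentration-effect curves fitted after normalization and correction.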
# D3 antag: antagonists of human D3 dopamine receptor | D3R cells, DiscoveRx beta-arrestin luminescence, antagonist mode; active compounds read low | max response, negative = inhibition, % | 2.5% of 360,000 active | AID 652054; in the data active = max response below about -50%; inconclusive = no clear call, values can overlap the other calls; also: % is scaled to controls: 0 for no effect and ±100 for the full control effect
# Target sequence (P35462 whole entry, looked up): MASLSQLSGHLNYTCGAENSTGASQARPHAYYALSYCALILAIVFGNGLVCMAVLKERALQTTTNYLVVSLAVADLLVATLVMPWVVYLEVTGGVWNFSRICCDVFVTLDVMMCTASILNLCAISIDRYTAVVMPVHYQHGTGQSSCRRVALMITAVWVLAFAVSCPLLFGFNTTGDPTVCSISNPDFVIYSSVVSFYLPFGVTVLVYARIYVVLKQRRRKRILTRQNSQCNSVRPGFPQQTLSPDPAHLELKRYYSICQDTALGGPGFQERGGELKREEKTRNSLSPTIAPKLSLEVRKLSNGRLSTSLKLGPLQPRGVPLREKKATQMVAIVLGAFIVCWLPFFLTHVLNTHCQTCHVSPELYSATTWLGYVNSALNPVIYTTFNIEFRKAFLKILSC
#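 Cells expressing the human receptor were seeded at 1500 cells/well, incubated overnight at 37 degrees C in 5% CO2, then exposed to library compounds with dopamine controls for 90 minutes at 37 degrees C before luminescent detection.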
# DRD3 agonist: activates the human D3 dopamine receptor; P35462; D3R DiscoveRx beta-arrestin cells, luminescence, 90 min; max activation, %; 0.58% of 410,000 active; in the data active = max activation above about 30%; also: 0% is about no effect
#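 Agonist mode: compounds and dopamine controls were applied to plated cells for 90 min at 37 degrees C after an overnight attachment at 1500 cells/well. Luminescent read-out followed 30 - 60 minutes at room temperature with DiscoveRx detection reagent.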
# Numbers without * were called inactive; i = inactive; ? = inconclusive; . = no result shown; [ ] = remark or other dose. Rows were chosen to be rich in hits. Some 8.9% of all compounds tested hit in one or more screens of this group. Unless noted, calls follow the shape of the dose curve; as a rule, active = well fitted curve in the direction sought with a large enough effect; inconclusive = small, poorly fitted or top-dose-only effect, or another doubt; inactive = no such curve, though single readings can be large; an effect the other way counts as inactive or inconclusive.
SMILES,MCF10A rereplic,KB-3-1 tox,SW480 rereplic,KB-V1 MDR tox,D3 antag,DRD3 agonist
CCC(=O)Nc1ccc(/C(C)=N/NC(=O)c2c(-c3ccccc3Cl)noc2C)cc1,5%,i,-5%,i,0,-1
CC1(C)Cc2nc3oc4c(N(CCO)Cc5ccccc5)ncnc4c3cc2CO1,19%,i,-8%,15µM*,17,19
O=C(NCCCNC1CCCCC1)c1ccc(/C=N/O)nc1,9%,i,-3%,i,-60*,-24
C[N+](C)(CCCCCC[N+](C)(C)C1c2ccccc2-c2ccccc21)C1c2ccccc2-c2ccccc21,.,.,.,.,.,-24
CCCCCCCCn1c(=O)c(C(=O)OCC)c(O)c2ccccc21,?,i,-1%,i,13,9
NC(N)=N/N=C/c1ccc2cccc(OCc3ccccc3)c2n1,?,16µM*,-2%[9.22 µM],i,-20,-6
CCn1c(SCC(=O)Nc2sc3c(c2C#N)CCCC3)nnc1-c1ccco1,7%,i,12%,i,-72*,-5
O=C(Nc1ccc(C(=O)OCc2cc(=O)n3c4c(sc3n2)CCCC4)cc1)c1ccc(Cl)cc1,.,.,.,.,.,3
COc1cc(C2CC(=O)Nc3ccccc3S2)cc(OC)c1OC (configuration not stated),?,i,5%,10µM*,-6,6
O=C(NCC1CCCO1)c1cc([N+](=O)[O-])ccc1N1CCC(Cc2ccccc2)CC1 (configuration not stated),13%,4.6µM*,-24%,?,-17,-10
COc1ccc(-c2nnc(SCc3nnc(-c4ccc(Cl)cc4)o3)n2-c2ccccc2)cc1,?,?,?,3.7µM*,-7,-1
O=C(CNC(=O)Cn1ccc2ccccc2c1=O)NCCCN1CCN(c2cccc(Cl)c2)CC1,11%,i,-7%,i,-75*,-1
O=C(c1cc(-n2cnnc2)ccc1Cl)N1CCN(c2nc(-c3ccccc3)cs2)CC1,-3%,21µM*,23%,i,-15,2
O=C1NC(=S)N/C1=C/c1cccc([N+](=O)[O-])c1O,-3%,?,-6%,i,-75*,-8
CCC(=O)N1CCc2cc(Br)cc(S(=O)(=O)N3CCCC(C(=O)Nc4cccc(Cl)c4C)C3)c21 (configuration not stated),.,i,.,i,.,-7
COc1ccc(C(C(=O)NCc2ccccc2)N(C(=O)Cn2nnc3ccccc32)c2cccc(OC)c2)cc1 (configuration not stated),.,.,.,.,.,9
Cc1ccc(SC2=C(Sc3ccc(C)cc3)C(=O)c3ccccc3C2=O)cc1,3.3µM*,i,8.2µM*,i,-114*,-18
CC(C)(C)OC(=O)N1CCC(c2nnc(SCc3ccccc3Cl)o2)CC1,.,i,.,9.2µM*,.,-6
O=C(Nc1ccccc1N1CCCCC1)c1ccc(-c2cccc(Cl)c2)o1,16µM*,i,1%,i,?,-1
COc1cc(-c2cc3nc(NCc4ccco4)ccn3n2)cc(OC)c1OC,.,i,.,?,-75*,6
COc1ccc(C(c2nnnn2Cc2ccccc2)N2CCN(C/C=C/c3ccccc3)CC2)cc1 (configuration not stated),.,?,.,?,-96*,-16
N#C/C(=C\c1ccc(N2CCOCC2)o1)c1nc2ccccc2[nH]1,3%,i,-2%,i,-13,-3
COCCNC(=O)c1c(N)n(CCCn2ccnc2)c2nc3ccccc3nc12,12µM*,i,?,i,-3,-3
CC(C)OCCCNC(=O)CN1C(=O)COc2ccc(S(=O)(=O)N3CCOCC3)cc21,.,i,.,i,.,4
Cc1cccc2c1-c1sc(C(=O)Nc3ccccc3N3CCN(C)CC3)cc1CO2,4.1µM*,i,?,?,-26,-15
SMILES,MCF10A rereplic,KB-3-1 tox,SW480 rereplic,KB-V1 MDR tox,D3 antag,DRD3 agonist
COc1ccc(NC(=O)Cn2c(=O)n(-c3ccc(CC(=O)NCC4CCCO4)cc3)c(=O)c3ccccc32)c(OC)c1 (configuration not stated),.,i,.,i,.,8
COc1cc(CNCc2c(C(=O)O)c(C)n(Cc3cccc(Cl)c3)c2C)cc(OC)c1OC,.,?,.,i,.,-10
CCOC(=O)C1=C(O)C(=O)NC(c2ccccc2)=C(OC2CCCCC2)C1,3%,?,-1%,15µM*,-6,-3
CSc1ccccc1NC(=O)CN(C)C(=O)C1CCN(C(=O)Nc2ccccc2)CC1,15%,i,2.3µM*,i,5,-9
OCc1cnc(SCc2ccccc2F)n1Cc1ccc(F)cc1,.,i,.,i,.,1
Cc1nc(SCc2cc(=O)c3cccc(F)c3[nH]2)n[nH]1,.,i,.,i,.,6
CCc1ccc(CNC(=O)C2CCN(C(=O)N3CC(CC)Oc4ccc(C)cc43)CC2)cc1 (configuration not stated),.,.,.,.,.,-4
COc1cc(OC)c(NC(=O)c2nn(-c3ccc(C)cc3)c(=O)c3c2c2ccccc2n3C)cc1Cl,.,i,.,i,.,-3
CCN(CC)c1ccc(/C=N/Nc2ccc(C)cc2)c(O)c1,-4%,i,-7%,i,0,-4
CC(=O)c1cccc(OCC(O)CNCC2COc3ccccc3O2)c1 (configuration not stated),-27%,i,-10%,i,-51*,37*
CCOC(=O)N1CCN(S(=O)(=O)c2ccc(C(=O)Nc3sc4c(c3C(N)=O)CCN(CC)C4)cc2)CC1,?,?,778%,i,-19,1
COc1ccc([C@@H]2C[C@H]3[C@@H](CN2S(=O)(=O)c2ccccc2)C(=O)C[C@@H](c2ccccc2)N3S(=O)(=O)c2ccc(C)cc2)cc1,.,i,.,i,-14,-5
CCCn1nc(NC(=O)COC)c2cc3cc(C)ccc3nc21,2%,i,0%,i,1,-13
CCOc1ccccc1-c1nc(Cn2c(=O)cc(C)c3c(C)nn(-c4ccccc4)c32)c(C)o1,.,i,.,i,.,9
CCOc1ccc(-c2nnc(SCC(=O)NCCC(C)C)nc2-c2ccc(OCC)c(OC)c2)cc1OC,.,i,.,i,.,2
O=C(C1CCN(S(=O)(=O)N2CCC3(CC2)OCCO3)CC1)N1CCN(Cc2ccccc2)CC1,?,i,5.8µM*,i,-6,0
CCOC(=O)c1cc(C#N)c(N2CCN(C(=O)c3cccc(C(F)(F)F)c3)CC2)nc1C(F)(F)F,21%,?,7%,?,-6,2
CCOc1cc(CNc2ccc3c(c2)OCCO3)cc(Br)c1OC,1.6µM*,1.6µM*,7.3µM*,2.1µM*,11,-3
Cc1ccc(-c2csc(=Nc3cccnc3)n2CCCn2ccnc2)cc1C,?,16µM*,-1%,7.3µM*,30,3
CCN(Cc1ccc2c(c1)OCO2)C(=O)/C=C/c1cccc(Br)c1,?,?,9%,i,-9,-6
CC(=O)Oc1cccc(N2C(=O)c3cccc4c([N+](=O)[O-])ccc(c34)C2=O)c1,21µM*,i,?,i,-8,12
Cc1ccc2c(c1)c1ncnc(N3CCOCC3)c1n2C,?,i,-2%,23µM*,0,6
